Laboratory results as given in PubChem BioAssay (NCATS).
Inconclusive results are not listed. Activity calls are given as the source filed them. The call rests on the fitted dose curve; in most records, active means well fitted cell-killing curve with a large enough effect; inconclusive means small, poorly fitted or top-dose-only effect, or effect the other way; inactive means no such curve, though single readings can be large or run the other way.

Experiment: Quantitative High-Throughput drug screen in 47 multiple myeloma cell lines against the NCATS MIPE library collection: JJN3_DSMZ cell viability assay (AID 1918966; further: nearly all actives have a fitted effect of over 50% in size)
Settings: JJN3 myeloma cells viability, CellTiter-Glo ATP, 48 h; series mostly up to 45.8 µM
How it was run: (§1)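 Luminescent ATP measurement with CellTiter-Glo gives viability, scaled between DMSO-only wells (100%) and media-only wells (0%). Cells, 500 per well, faced library compounds for 48 hours at 37C.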
Potency means the concentration at half of the fitted maximal effect.

| Structure (SMILES) | Potency |
| --- | --- |
| COc1ccccc1N1CCN(CC(O)COc2cccc3ccccc23)CC1 (centres undefined) | inactive |
| NCCc1cnc[nH]1 | inactive |
| CN(C)CCC=C1c2ccccc2C=Cc2ccccc21 | 18.7 µM (active) |
| CCCNCC(O)COc1ccccc1C(=O)CCc1ccccc1 (centres undefined) | inactive |
| C[C@](N)(Cc1ccc(O)c(O)c1)C(=O)O | 18.7 µM (active) |
| Cc1ccccc1N1C(=O)c2cc(S(N)(=O)=O)c(Cl)cc2NC1C (centres undefined) | 4.69 µM (active) |
| CC(CCc1ccc(O)cc1)NCCc1ccc(O)c(O)c1 (centres undefined) | 14.8 µM (active) |
| OCCN(CCO)c1nc(N2CCCCC2)c2nc(N(CCO)CCO)nc(N3CCCCC3)c2n1 | 23.5 µM (active) |
| CN(Cc1cnc2nc(N)nc(N)c2n1)c1ccc(C(=O)N[C@@H](CCC(=O)O)C(=O)O)cc1 | 0.0469 µM (active) |
| O=C1N(c2ccccc2)c2ccccc2C1(Cc1ccncc1)Cc1ccncc1 | inactive |

Experiment: Quantitative High-Throughput drug screen in 47 multiple myeloma cell lines against the NCATS MIPE library collection: H1112_PLB cell viability assay (AID 1918967; further: nearly all actives have a fitted effect of over 30% in size)
Settings: H1112 myeloma cells viability, ATP luminescence, 48 h; series mostly up to 45.8 µM
How it was run: as §1

| Structure (SMILES) | Potency |
| --- | --- |
| COc1ccccc1N1CCN(CC(O)COc2cccc3ccccc23)CC1 (centres undefined) | 16.6 µM (active) |
| NCCc1cnc[nH]1 | inactive |
| O=c1c(-c2ccc(O)cc2)coc2cc(O)cc(O)c12 | inactive |
| COc1cc2nc(N(C)CCCNC(=O)C3CCCO3)nc(N)c2cc1OC (centres undefined) | inactive |
| Clc1ccc(C(c2ccccc2Cl)C(Cl)Cl)cc1 (centres undefined) | inactive |
| CC(C)(Oc1ccc(C2CC2(Cl)Cl)cc1)C(=O)O (centres undefined) | inactive |
| COc1ccccc1OCCNCC(O)COc1cccc2[nH]c3ccccc3c12 (centres undefined) | 16.6 µM (active) |
| CC(C(=O)O)c1cccc(C(=O)c2ccccc2)c1 (centres undefined) | 18.7 µM (active) |
| O=C(C1CCCCC1)N1CC(=O)N2CCc3ccccc3C2C1 (centres undefined) | inactive |
| CCCNCC(O)COc1ccccc1C(=O)CCc1ccccc1 (centres undefined) | inactive |
| Cn1ccc2cc3c(cc21)CCN3C(=O)Nc1cccnc1 | 20.9 µM (active) |
| N[C@@H](Cc1c[nH]c2ccc(O)cc12)C(=O)O | inactive |
| CN(C)C(=N)N=C(N)N | inactive |
| O=C(CCCN1CCC(O)(c2ccc(Cl)cc2)CC1)c1ccc(F)cc1 | inactive |
| Cc1ccccc1N1C(=O)c2cc(S(N)(=O)=O)c(Cl)cc2NC1C (centres undefined) | inactive |
| CN1CCN2c3ccccc3Cc3ccccc3C2C1 (centres undefined) | 23.5 µM (active) |
| COc1cc2nc(N3CCN(C(=O)C4COc5ccccc5O4)CC3)nc(N)c2cc1OC (centres undefined) | 18.7 µM (active) |
| CN(Cc1cnc2nc(N)nc(N)c2n1)c1ccc(C(=O)N[C@@H](CCC(=O)O)C(=O)O)cc1 | 0.0662 µM (active) |
| Cc1cc(C(C)(C)C)cc(C)c1CC1=NCCN1 | inactive |
| Fc1ccc([C@@H]2CCNC[C@H]2COc2ccc3c(c2)OCO3)cc1 | 10.5 µM (active) |
| O=C1N(c2ccccc2)c2ccccc2C1(Cc1ccncc1)Cc1ccncc1 | inactive |
| Cc1cc(C(C)(C)C)c(O)c(C)c1CC1=NCCN1 | inactive |

Experiment: Quantitative High-Throughput drug screen in 47 multiple myeloma cell lines against the NCATS MIPE library collection: Karpas25_ECACC cell viability assay (AID 1918968; further: nearly all actives have a fitted effect of over 35% in size)
Settings: Karpas25 myeloma viability, CellTiter-Glo ATP, 48 h; series mostly up to 45.8 µM
How it was run: as §1

| Structure (SMILES) | Potency |
| --- | --- |
| CN(C)CCOC(c1ccccc1)c1ccccc1 | 9.35 µM (active) |
| COc1ccccc1N1CCN(CC(O)COc2cccc3ccccc23)CC1 (centres undefined) | 11.8 µM (active) |
| NCCc1cnc[nH]1 | inactive |
| CN(C)CCC=C1c2ccccc2C=Cc2ccccc21 | 1.66 µM (active) |
| COc1cc2nc(N(C)CCCNC(=O)C3CCCO3)nc(N)c2cc1OC (centres undefined) | inactive |
| COc1ccccc1OCCNCC(O)COc1cccc2[nH]c3ccccc3c12 (centres undefined) | inactive |
| CC(C(=O)O)c1cccc(C(=O)c2ccccc2)c1 (centres undefined) | 13.2 µM (active) |
| O=C(C1CCCCC1)N1CC(=O)N2CCc3ccccc3C2C1 (centres undefined) | inactive |
| CCCNCC(O)COc1ccccc1C(=O)CCc1ccccc1 (centres undefined) | 16.6 µM (active) |
| Cn1ccc2cc3c(cc21)CCN3C(=O)Nc1cccnc1 | 20.9 µM (active) |
| CN1CCN(C2=Nc3cc(Cl)ccc3Nc3ccccc32)CC1 | 26.4 µM (active) |
| C[C@H]1c2cccc(O)c2C(O)=C2C(=O)[C@]3(O)C(O)=C(C(N)=O)C(=O)[C@@H](N(C)C)[C@@H]3[C@@H](O)[C@@H]21 | 16.6 µM (active) |
| CN(C)C(=N)N=C(N)N | inactive |
| Nc1nnc(-c2cccc(Cl)c2Cl)c(N)n1 | 20.9 µM (active) |
| C[C@](N)(Cc1ccc(O)c(O)c1)C(=O)O | 20.9 µM (active) |
| O=C(CCCN1CCC(O)(c2ccc(Cl)cc2)CC1)c1ccc(F)cc1 | 2.96 µM (active) |
| Cc1ccccc1N1C(=O)c2cc(S(N)(=O)=O)c(Cl)cc2NC1C (centres undefined) | inactive |
| CC(CCc1ccc(O)cc1)NCCc1ccc(O)c(O)c1 (centres undefined) | 18.7 µM (active) |
| OCCN(CCO)c1nc(N2CCCCC2)c2nc(N(CCO)CCO)nc(N3CCCCC3)c2n1 | 26.4 µM (active) |
| CN1CCN2c3ccccc3Cc3ccccc3C2C1 (centres undefined) | 23.5 µM (active) |
| COc1ccc2c(c1)c(CC(=O)O)c(C)n2C(=O)c1ccc(Cl)cc1 | 20.9 µM (active) |
| COc1cc2nc(N3CCN(C(=O)C4COc5ccccc5O4)CC3)nc(N)c2cc1OC (centres undefined) | 20.9 µM (active) |
| CN(Cc1cnc2nc(N)nc(N)c2n1)c1ccc(C(=O)N[C@@H](CCC(=O)O)C(=O)O)cc1 | 1.18 µM (active) |
| Cc1cc(C(C)(C)C)cc(C)c1CC1=NCCN1 | inactive |
| Fc1ccc([C@@H]2CCNC[C@H]2COc2ccc3c(c2)OCO3)cc1 | inactive |
| O=C1N(c2ccccc2)c2ccccc2C1(Cc1ccncc1)Cc1ccncc1 | inactive |
| Cc1cc(C(C)(C)C)c(O)c(C)c1CC1=NCCN1 | inactive |
